# Screens deposited in PubChem BioAssay by several laboratories.
# GLD-1 RNA inh = GLD-1-TGE RNA interaction inhibition (C. elegans); Q17339; inhibition, % at 5.96 µM; purified GLD-1 + fluorescein TGE RNA, fluorescence polarization; hit rate 0.44% among 320,000;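 active = percent inhibition above a per-plate cutoff, the plate mean of test compounds plus 3 SD, cut at about 30% in these data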;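 note: 0% = DMSO wells with GLD-1 and probe and 100% = wells lacking GLD-1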
# Target sequence (Q17339 whole entry, looked up): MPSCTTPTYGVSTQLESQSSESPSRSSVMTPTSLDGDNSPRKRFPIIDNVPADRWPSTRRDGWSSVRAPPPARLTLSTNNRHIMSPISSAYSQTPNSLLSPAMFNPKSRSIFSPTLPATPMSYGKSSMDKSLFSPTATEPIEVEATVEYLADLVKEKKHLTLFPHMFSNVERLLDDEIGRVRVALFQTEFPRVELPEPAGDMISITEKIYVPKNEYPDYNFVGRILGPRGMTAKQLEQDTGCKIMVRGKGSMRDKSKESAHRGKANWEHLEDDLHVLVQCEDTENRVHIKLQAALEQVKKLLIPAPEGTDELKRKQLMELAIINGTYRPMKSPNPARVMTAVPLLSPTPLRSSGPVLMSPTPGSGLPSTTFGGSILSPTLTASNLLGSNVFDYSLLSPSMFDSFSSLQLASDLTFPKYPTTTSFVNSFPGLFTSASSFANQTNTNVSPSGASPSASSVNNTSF
# MEX-5 binding = C. elegans MEX-5 TCR-2 RNA binding activity; MEX-5/FITC-TCR2 RNA binding, fluorescence polarization; hits give low values; activity score (negative = inhibition of binding), % at 10 µM; hit rate 0.38% among 300,000; AID 1832; Q9XUB2;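 active = inhibition past about -25% in most replicates, and total fluorescence under double the plate's negative control median, limit read from the data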;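 note: 0% = DMSO and -100% = 5 µM competing unlabeled TCR2 RNA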
# MCL1 BIM primary = MCL1-BIM-BH3 interaction inhibition (human). hit rate 0.68% among 320,000. AID 2057. GST-MCL1 / FITC-Bim-BH3 fluorescence polarization. inhibition, % at 10.9 µM;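 active = inhibition above the mean inhibition of all tested compounds plus 3 SD, set per campaign, cut at about 40% in these data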;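 note: 0% = DMSO wells and 100% = unlabeled Bim-BH3 peptide control; higher means more loss of mP so more displacement of Bim peptide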
# EBV gp42 block = blocks Epstein-Barr virus glycoprotein 42 binding | Q1HVG2 | Fluorescence polarization binding assay, mP read-out | inhibition, % (tested at 21.74 µM) | hit rate 0.42% among 220,000 | AID 1085; in the data active = inhibition above about 50%
# BCLXL inh = blocks human Bcl-xL binding to Bim BH3 peptide; GST-Bcl-xL / FITC-Bim BH3 peptide fluorescence polarization; hit rate 0.7% among 320,000; inhibition, % at 10.9 µM;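 active = inhibition above the mean of all tested compounds plus 3 SD, cutoff set per campaign, cut at about 30% in these data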;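 note: 0% = DMSO wells and 100% = unlabeled Bim-BH3 peptide competitor; inhibitors lower millipolarization by displacing the labeled peptide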
# Active calls of the source: *; ? = inconclusive; . = no result given. The list is not random: actives were taken first. Their share in the collection is about 1.3%.
SMILES,GLD-1 RNA inh,MEX-5 binding,MCL1 BIM primary,EBV gp42 block,BCLXL inh
COC(=O)C1C(O)CCC2CN3CCc4c([nH]c5ccccc45)C3CC21 (centres undefined),16,-15,42*,16,37*
COc1ccc(C(C(=O)NC2CCCC2)N(C(=O)c2ccoc2C)c2cc(C)cc(C)c2)cc1 (centres undefined),2,2,7,-35,52*
O=C1c2c(O)cccc2Cc2cccc(O)c21,21,.,36,.,31*
O=C1C2C3C=CC(C3)C2C(=O)N1CNc1ccc(O)cc1 (centres undefined),15,-1,34,-16,30*
COc1ccc(C(=O)c2c(NC(C)=O)sc3c2CCN(C(=O)OC(C)(C)C)C3)cc1,-6,1,-2,0,1
O=C(NNC(=O)c1cc(Cl)ccc1O)c1cccc(S(=O)(=O)N2CCOCC2)c1,3,-27*,12,.,9
CC[C@H](C)/C=C/C1=CC2=C(Cl)C(=O)[C@@]3(C)OC(=O)C(C(=O)[C@H](C)[C@@H](C)O)=C3C2=CO1,19,-19,38,.,32*
CC(=O)c1c(C)oc2ccc(NS(=O)(=O)c3ccc(C)cc3)cc12,2,-3,-2,.,-1
CC(=O)c1cc2cc(O)ccc2o1,-2,.,-13,-23,-8
Cc1ccc(C(c2sc3ncnn3c2O)N2CC(C)CC(C)C2)cc1 (centres undefined),-2,-1,-6,-7,56*
Cc1nc2sccn2c(=O)c1S(=O)(=O)Nc1cccc(Cl)c1C,0,1,2,.,-1
CN1c2ccccc2N(C)C1(C)c1cccc2ccccc12,27,-4,27,-77,43*
COC(=O)c1c(NC(=O)COC(=O)CCc2ccc(S(=O)(=O)N3CCOCC3)cc2)sc2c1CCC2,2,0,-11,-16,-3
COc1cc(Cl)c(C)cc1NC(=O)COC(=O)c1ccc(CN2CCCC2=O)cc1,-2,.,2,.,2
O=C(COc1ccccc1Cl)c1ccc[nH]1,3,0,34,57*,10
Cc1ccccc1-n1c(=O)cc(NCc2ccc3c(c2)OCO3)[nH]c1=O,0,0,5,-6,4
O=C(CN1C(=O)CCC1=O)Nc1nc(-c2ccc(Oc3ccccc3)cc2)cs1,5,0,0,6,6
Cc1cc(NC(=O)CSc2nc3c(c(=O)n2CCc2ccccc2)SC(C)C3)no1 (centres undefined),-5,0,0,3,31*
Cc1ccc(-c2csc3ncnc(N4CCN(C(=O)c5ccco5)CC4)c23)cc1,-1,.,-12,.,-6
CCOc1ccc(C2C=C(c3ccc(C)cc3)Nc3ncnn32)cc1 (centres undefined),26,-4,41*,3,47*
Cc1c(C(=O)NCCSCc2c(F)cccc2Cl)cnn1-c1ccc(Cl)cc1,2,-4,2,52*,0
CCCC1=NCCn2cccc21,28,-3,31,-14,33*
O=C(O)C1Nc2c(C(F)(F)F)ccc(Cl)c2C2C=CCC12 (centres undefined),15,-16,48*,.,38*
CC(=O)N1N=C(c2ccc(C)o2)CC1c1cccc(F)c1 (centres undefined),5,0,8,-1,7
CCOc1cccc(C2C(C(=O)c3ccco3)=C(O)C(=O)N2c2nnc(C)s2)c1 (centres undefined),50*,.,34,.,43*
SMILES,GLD-1 RNA inh,MEX-5 binding,MCL1 BIM primary,EBV gp42 block,BCLXL inh
O=C(COc1ccccc1)Nc1c2c(nn1-c1ccc(F)cc1)CS(=O)(=O)C2,3,1,5,.,2
O=C(c1ccccc1)c1nn(-c2ccccc2)c(=O)cc1C(F)(F)F,-2,2,-3,-2,8
CC1=NN(c2ccc(Cl)c(C(=O)O)c2)C(=O)C1,3,-2,3,-15,5
CCCNC(=O)c1ccc2c(=O)c(O)c(-c3cccc(Br)c3)[nH]c2c1,9,-84*,3,-11,7
COc1ccc(C2C(C(=O)c3ccco3)=C(O)C(=O)N2c2nnc(C)s2)cc1OC (centres undefined),19,-12,43*,.,45*
COc1cc(OC)c(C(=O)OC(C)C(=O)NCc2ccc3c(c2)OCO3)cc1OC (centres undefined),-2,.,.,.,.
CCN1CCN(c2nc3ccccn3c(=O)c2C=O)CC1,11,-8,30,.,31*
Cc1nc2ccc(S(=O)(=O)NCC(=O)NCCN3CCCCCC3)cc2s1,-7,0,42*,-2,41*
COC(=O)CCCC1=CC2=CC(=O)C(C)(OC(=O)c3cnc4ccccc4n3)C(=O)C2=CO1 (centres undefined),94*,-67*,114*,.,95*
Clc1ccc(OCc2nnc(-c3ccccc3Br)o2)c(Cl)c1,0,2,6,91*,6
COc1cccc(/C(O)=C/c2nc3ccc(C(=O)NCCc4ccc(Cl)cc4)cc3[nH]c2=O)c1,.,-49*,.,107*,.
CC(=O)C1=C(O)C(=O)N(c2ccc(Br)cc2)C1c1cccc([N+](=O)[O-])c1 (centres undefined),10,-1,2,.,3
COc1ccc(OC)c(NC(=O)C2CCN(S(=O)(=O)c3c(C)noc3C)CC2)c1,63*,1,2,-10,3
NS(=O)(=O)c1c(Sc2ccccc2C(=O)O)ccc2ccccc12,12,-2,46*,.,35*
COc1cc2c(cc1OC)C(c1ccc(-c3ccccc3Cl)o1)=NCC2,-3,2,16,-7,9
COc1ccccc1N1C(=O)c2cccc3c(C(=O)O)ccc(c23)C1=O,0,-1,-4,-24,5
CCN(CC)S(=O)(=O)c1ccc(C(=O)OCCN2C(=O)c3cccc4c(N5CCOCC5)ccc(c34)C2=O)cc1,13,?,14,133*,23
CCc1ccc(S(=O)(=O)Nc2cc(SCC(=O)O)c(O)c3ccccc23)cc1,-1,-52*,28,-10,25
COc1cccc(CNC(=O)c2ccccc2SCC(=O)N2CCCC2)c1,0,0,5,.,8
COc1ccc(NC(=O)COC(=O)C2CC2)c(OC)c1,2,.,9,.,3
COc1ccc2c(c1O)-c1ccccc1CCN(C)C2,4,3,0,-9,1
